Compound activity deposited in PubChem BioAssay by National Center for Advancing Translational Sciences (NCATS).
Marburg entry inh = Marburg virus entry inhibition; Marburg virus pseudotyped entry inhibition, cell reporter; Potency, µM (doses to about 37.8 µM), for inactives: at the top dose activity change, negative = inhibition, hits mostly inhibitors; 300,000 compounds, 1.8% hits; AID 540276; calls by dose curve; tested in HEK293 cells; further: potency means the concentration at half of the fitted maximal effect; on the % scale 0 is the no-effect control and ±100 the full control effect
HCV inh = blocks hepatitis C virus | Huh7.5.1 HCVcc-Cre infection, luciferase reporter, 44 h | Potency, µM (series often up to 41.8 µM), inactives show at the highest dose activity change, negative = inhibition, most hits filed as inhibitors | 340,000 compounds, 3.4% hits; active means well fitted inhibition curve with a large enough effect; inconclusive means small, poorly fitted or top-dose-only effect, or another doubt; inactive means no such curve, though single readings can be large or run the other way; further: potency means the concentration at half of the fitted maximal effect; on the % scale 0 is the no-effect control and ±100 the full control effect
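Whole-lifecycle infectious HCVcc-Cre system; cells 1,000/well, compound then virus (~0.5 moi) added 4 h after plating, 44 h culture. Luciferase read 15 sec following 15 min substrate incubation, room temp.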
LASV entry inh = inhibitors of Lassa virus binding or cell entry | Lassa virus pseudotype entry inhibition, cell reporter | 300,000 compounds, 1.2% hits | Potency, µM (doses to about 37.9 µM), for the others: at the highest dose activity change, negative = inhibition, hits mostly inhibitors; calls by dose curve; tested in HEK293 cells; further: potency means the concentration at half of the fitted maximal effect; on the % scale 0 is the no-effect control and ±100 the full control effect; nearly all actives have a fitted effect of over 50% in size
SARS PLP yeast = inhibitors of SARS-CoV papain-like protease in yeast. S. cerevisiae expressing SARS-CoV PLpro, growth rescue. Potency, µM (doses to about 32.9 µM), without a hit: top-dose activity, positive = growth rescue, usual class: activators. 330,000 compounds, 0.19% hits. AID 485353; calls by dose curve; further: potency means the concentration at half of the fitted maximal effect; 0% is about no effect; nearly all actives have a fitted effect of over 55% in size
FMDV inh = foot and mouth disease virus antiviral activity; 410,000 compounds, 1.2% hits; Potency, µM (titrated, usually from 57.9 µM), without a hit: top-dose activity change, negative = inhibition, usual class: inhibitors; FMDV antiviral cell-based qHTS; calls by dose curve; tested in HEK293T cells; further: read-out not given here; potency means the concentration at half of the fitted maximal effect; on the % scale 0 is the no-effect control and ±100 the full control effect; nearly all actives have a fitted effect of over 45% in size
HCMV inh = blocks human cytomegalovirus replication | HFF cells, HCMV-luciferase reporter, 72 h; hits give low values | activity change, negative = inhibition, % at 57.5 µM | 410,000 compounds, 4.5% hits; in the data active means activity change below about -60%; inconclusive means no clear call, values can overlap the other calls; inactive means above about -39%; further: on the % scale 0 is the no-effect control and ±100 the full control effect
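Cell-based, HFFs, 1000 cells/well, 16 h 37C; cpds in DMSO + HCMV-luc, MOI 1 PFU/cell; 72 h 37C; OneGlo luminescence after 5 min RT; norm. to buffer vs Salinomycin 10uM.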
An asterisk follows results filed as active; ? = inconclusive; · = no result given; [ ] = another dose, or the depositor's remark. Sampled rows, rich in hits. Any-hit rate of the full collection: about 8%.

SMILES	Marburg entry inh	HCV inh	LASV entry inh	SARS PLP yeast	FMDV inh	HCMV inh
COc1ccc(CC2C(=O)Nc3ccc(Br)cc32)cc1OC (stereo unspecified)	2.1%[46.1 µM]	·	-4.1%[46.1 µM]	·	-26.9%	-19.5
COc1cc(Br)cc(/C=N/N(CCO)C2=NS(=O)(=O)c3ccccc32)c1OC	3.98µM*	?	-27.9%[46.1 µM]	7.1%	?	57.8
O=C(Nc1nc2c(s1)CCCC2)c1ccc(S(=O)(=O)N2CCCc3ccccc32)cc1	23.1µM*	?	?	-11.0%	?	-85.3*
O=C(NCC1Cc2cccc(-c3ncccn3)c2O1)C1CCOC1 (stereo unspecified)	·	·	·	·	-13.4%	·
CCOC(=O)c1sc(NC(=O)CSC(=S)N2CCN(C)CC2)nc1C	?	12.6µM*	-15.8%	-0.1%	-14.3%	-19.9
CCCCN(C(=O)c1ccc(Cl)cc1)C1CC2CCC(C1)N2C (stereo unspecified)	?	11.2µM*	?	5.9%	-2.1%	-7.2
CC(CCC(=O)OC[C@H]1O[C@H](C#Cc2ccccc2)C=C[C@H]1Oc1ccc(C)cc1)=NO[C@@H](C)c1cn([C@H](CO)Cc2ccccc2)nn1	8.5%[14.2 µM]	·	?	·	·	·
CC(=O)N1CCN(c2ccc(NCc3ccc(F)cc3)cc2)CC1	·	?	·	-8.2%	?	-39.5
CC(C)NC(=O)N1CCCN(c2nc3ccc(Cl)cc3s2)CC1	-22.8%	3.98µM*	-3.3%	-2.2%	-27.2%	?
CC(=O)c1cc(Cl)ccc1OC(=O)c1ccco1	-16.5%	3.1%	-0.9%	2.4%	·	5.5
COCCN(C(=O)CCl)C(C(=O)NC1CCCCC1)c1ccccc1C (stereo unspecified)	8.91µM*	?	?	-9.7%	20µM*	-97.5*
Cn1cc(C(=O)O)c(=O)c2cc(S(=O)(=O)N3CCCCC3)ccc21	·	·	-16.5%[46.1 µM]	·	-2.8%	53.0
COCCNC(=O)CCCN1C(=O)CCn2nc(-c3cccn3C)cc21	·	·	3.0%[46.1 µM]	·	0.1%	-0.4
Cc1ccc(C)c(-c2nnc(NC(=O)c3ccc([N+](=O)[O-])o3)o2)c1	-16.2%	?	?	-26.8%	-12.9%	-74.1*
Cc1ccc(C)c(OCCCCn2cnc3ccccc3c2=O)c1	-5.0%	-25.9%	-0.4%	21.5%	-19.0%	89.2
Cc1nc(C)c(C(=O)N/N=C/c2c[nH]c3ccccc23)s1	?	1.4%	-14.6%	1.4%	-2.1%	·
O=C(c1ccoc1)N1CCN(c2cc(-c3cccc(F)c3)nc3cc(-c4cccc(Cl)c4)nn23)CC1	·	·	·	·	?	-82.3*
C/[N+]([O-])=C\c1cccc(OCCN2CCN(c3ncc(C(F)(F)F)cc3Cl)CC2)c1	?	25.1µM*	-17.2%[46.1 µM]	-2.5%	?	-73.9*
Cc1nc2ncnn2c(C)c1CCC(=O)Oc1ccccc1	10.6%	18.6%	0.8%	1.5%	17.3%	-60.3*
COc1ccc(S(=O)(=O)N2CCCCCC2)cc1C(=O)N(C)Cc1ccc(Cl)cc1Cl	?	11.2µM*	?	-1.6%	0.0%	-29.2
O=C(C(Cc1ccccc1)N1C(=O)c2ccccc2C1=O)N1c2ccccc2CCc2ccccc21 (stereo unspecified)	?	10µM*	?	-6.2%	0.0%	-66.4*
c1ccc(-c2oc3ncnc(NCCCn4ccnc4)c3c2-c2ccccc2)cc1	?	11.2µM*	-29.6%	-1.7%	?	·
Nc1ncc(/C=C/CNC(=O)c2cc(Cl)c(Br)[nH]2)[nH]1	·	·	·	·	·	-14.6
COc1ccccc1OCC(=O)Nc1nc(C)c(C)s1	?	?	12.6µM*	-5.3%	31.8%	-13.1
CCOc1cc(CNCCSc2nnnn2C)cc(Br)c1OCc1ccccc1	?	2.82µM*	?	-2.2%	?	40.5
SMILES	Marburg entry inh	HCV inh	LASV entry inh	SARS PLP yeast	FMDV inh	HCMV inh
COc1ccc(Cl)cc1NC(=O)c1cn(C2CCCC2)c(=O)c2c1c1ccccc1n2C	?	·	19.9%[46.1 µM]	·	-0.1%	-14.6
O=C(Nc1nc2ccccc2[nH]1)C1CC1	-18.1%	?	22.5%	5.2%	67.0%	-2.0
c1ccc(-c2oc3ncnc(NCCN4CCOCC4)c3c2-c2ccccc2)cc1	?	?	-34.5%	0.2%	·	?
Cc1ccccc1CCNC(=O)c1ccc(Cn2c(=O)c3cccn3c3cccnc32)cc1	·	·	-23.5%[46.1 µM]	·	-27.5%	-8.9
Cc1ccc2c(c1)c1nc3ccccc3nc1n2C	·	11.2µM*	·	-3.9%	36.2%	240.9
CCc1nc2cc(C(=O)N[C@H]3CCCCNC3=O)cc(NC(=O)c3ccccc3OC)c2n1C	·	·	·	·	-20.0%	·
CC(/C=N/NC(=O)Cn1cnc2ccccc21)=C\c1ccccc1	-13.8%	-5.2%	?	15.3%	-8.2%	-70.0*
CC(C)N(C(=O)[C@H]1C[C@H](CC(=O)NCCCN(C)C)C(=O)N2CCc3c([nH]c4cc(-c5ccco5)ccc34)[C@]12C)C(C)C	·	8.91µM*	·	-4.8%	0.0%	-24.2
CCOC(=O)Cc1csc(NC(=O)Nc2cccc(Cl)c2)n1	-5.5%[46.1 µM]	?	?	13.5%	?	-60.3*
CCn1nc(C)c(NS(=O)(=O)c2ccc(C)cc2)c1C	?	?	-33.9%	-1.3%	-21.7%	-74.5*
c1coc(CN(Cc2cccs2)Cc2nnnn2C2CCCCC2)c1	-28.0%	-4.0%	-16.8%	-22.3%	1.2%	?
CC(C)(C)c1ccc(C(=O)NC(=S)Nc2sc3c(c2C#N)CCC3)cc1	?	?	?	18.0%	-25.4%	-37.8
COc1ccc(CNc2oc(-c3ccc(COc4ccc(Cl)cc4)o3)nc2C#N)cc1	9.0%[46.1 µM]	·	-1.0%[46.1 µM]	·	?	-0.1
COc1ccc(C2C(C(=O)c3ccccc3)N3c4ccccc4C=CC3C2[N+](=O)[O-])cc1 (stereo unspecified)	-29.0%[46.1 µM]	-25.3%	-10.3%	-0.8%	7.4%	14.9
CC(C)Cc1ccc(-c2cc3nc(NCC4CC4)ccn3n2)cc1	·	·	·	·	11.2%	7.7
NC(=O)c1ccsc1NC(=O)CSc1nnc(Nc2ccccc2)s1	?	?	?	1.7%	?	-63.1*
COc1ccc(C2c3c(oc4ccccc4c3=O)C(=O)N2c2nc(C)c(C)s2)cc1 (stereo unspecified)	0.7%[46.1 µM]	·	0.1%[46.1 µM]	·	2.5%	5.5
Cc1cc(Cl)c(S(=O)(=O)Nc2ccc3c(c2)OCCO3)cc1OCC(=O)NC1CCCCC1	?	-18.7%	-50.6%	-0.4%	?	-69.8*
